# Experimental data from the supplement of paper PMC4166925.
# ± gives the standard deviation of the averaged measurements. In all, about 33,000 sequences were measured (“E-score (dimensionless, -0.5 to 0.5)”: median about -0.046, highest 2% from about 0.36 on). This is one part of a sample in which the highest values are shown more often than they occur.
# Test system: T1, SpTbr T-box DNA-binding domain (GST fusion)
# T1 sequence: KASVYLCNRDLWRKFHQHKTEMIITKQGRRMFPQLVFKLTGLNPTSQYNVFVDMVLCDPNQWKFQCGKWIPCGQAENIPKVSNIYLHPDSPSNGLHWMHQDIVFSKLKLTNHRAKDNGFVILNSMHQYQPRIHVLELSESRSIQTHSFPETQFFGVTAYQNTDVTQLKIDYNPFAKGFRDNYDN
# Test: PBM E-score of 8-mer (E-score (dimensionless, -0.5 to 0.5)); Tbr is Tbrain of the sea star Patiria miniata (Pm) or the sea urchin Strongylocentrotus purpuratus (Sp); higher = stronger binding preference
# Conditions: the construct has about 5 more residues each side
# In short: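 GST-fused Tbr T-box DNA-binding domains (the whole T-box plus about five flanking residues) were expressed in BL21 E. coli at 20 °C and purified by glutathione affinity chromatography. Universal Agilent oligonucleotide arrays were made double-stranded by primer extension, incubated with 200 nM protein in PBS (pH 7.5), then scanned and quantified. Every ungapped 8-mer was scored from probe intensities. The Universal PBM Analysis Suite gave each word an enrichment E-score, averaged over duplicate arrays.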
row,Sequence,PBM E-score of 8-mer
1,AGTGCTGA,0.0461 ± 0.029
2,CTTACCTA,-0.163 ± 0.054
3,ACAGAACA,-0.0577 ± 0.043
4,AAGTCCCA,-0.0384 ± 0.044
5,AAACATTG,0.0255 ± 0.053
6,CACACTTA,0.447 ± 0.0064
7,CCATAAGG,-0.0717 ± 0.0012
8,AATAGATG,0.0328 ± 0.094
9,CCAAGGCA,-0.112 ± 0.0028
10,ACTAACAC,0.402 ± 0.0071
11,CGATCACA,0.396 ± 0.0068
12,ATCTCTCA,0.171 ± 0.012
13,AGCTGCCA,0.111 ± 0.099
14,TAACATTA,-0.0674 ± 0.087
15,ATCACCTA,0.321 ± 0.065
16,CTCGCGCC,0.412 ± 0.031
17,AGGTGAGG,0.4113 ± 0.0021
18,GTCTAGAA,-0.242 ± 0.049
19,CCTCTGCA,-0.1407 ± 0.00062
20,ATAATCTC,-0.0752 ± 0.092
21,TCGTGAAA,0.253 ± 0.054
22,CCACTTAC,0.161 ± 0.0085
23,AAGTGTGG,0.417 ± 0.013
24,ATGCGAAC,0.154 ± 0.017

row,Sequence,PBM E-score of 8-mer
1,AAGCGATA,0.2613 ± 0.002
2,GTGACAAA,0.38303 ± 5.7e-05
3,GCCTCCGA,-0.0614 ± 0.071
4,ACAGCCAA,0.00932 ± 0.037
5,CACGGTTA,-0.0116 ± 0.056
6,CATCACAA,0.204 ± 0.042
7,ACGTGCGG,0.206 ± 0.011
8,ATGTGTGG,0.356 ± 0.007
9,GTGGAAAA,0.125 ± 0.036
10,TAGGGGCA,-0.127 ± 0.04
11,ATGTGCCC,-0.0447 ± 0.038
12,AGTGAGGA,0.246 ± 0.028
13,ACAATCAG,-0.0516 ± 0.0027
14,CAAAGGTC,-0.105 ± 0.028
15,CGCGCGAC,0.284 ± 0.015
16,AGGTGCCA,0.46212 ± 0.00034
17,CGCGAAGA,0.371 ± 0.01
18,GTGATAAA,0.305 ± 0.051
19,CGAGGTCA,0.0539 ± 0.041
20,GCTGTTCC,-0.0355 ± 0.05
21,CCAGGTGA,0.306 ± 0.012
22,CAGCTACG,-0.036 ± 0.0027
23,GAGCAGTA,-0.00784 ± 0.039
24,CAGGTGTA,0.358 ± 0.0037

row,Sequence,PBM E-score of 8-mer
1,CGGTGTCC,-0.0339 ± 0.0071
2,GATCCTCA,0.11 ± 0.055
3,GTCGACAC,0.394 ± 0.018
4,ACTGTCAA,0.183 ± 0.035
5,AAAGTGGC,0.205 ± 0.025
6,GGGGGTCA,0.0604 ± 0.0046
7,CCGGTTCC,-0.27 ± 0.0077
8,CCTGGGAG,0.0895 ± 0.0077
9,AGACTCGA,-0.158 ± 0.006
10,GCGTTCAC,0.239 ± 0.011
11,CCTAACAA,0.161 ± 0.035
12,TGCGAACA,0.419 ± 0.015
13,GGTGGGGA,0.248 ± 0.033
14,GCCCCAAC,0.133 ± 0.059
15,CGTGCCAC,0.254 ± 0.041
16,GGCGAACA,0.137 ± 0.018
17,AGCACCGA,-0.094 ± 0.013
18,CACCTTCC,0.401 ± 0.014
19,CTTCACCC,0.123 ± 0.04
20,CGACTGAC,0.0364 ± 0.013
21,GACCGTCA,0.0838 ± 0.01
22,GTGTGCGA,0.361 ± 0.0042
23,GTTGTTGA,0.239 ± 0.044
24,AATGAGGA,-0.334 ± 0.058

row,Sequence,PBM E-score of 8-mer
1,TGTGTTAA,0.407 ± 0.011
2,ACGCCGGC,0.242 ± 0.0047
3,ATTCGCAG,0.33 ± 0.013
4,AAGGTTTG,-0.161 ± 0.046
5,AGCGAAAA,-0.0276 ± 0.011
6,CCGGTGTC,0.18 ± 0.047
7,GGCAAAAA,0.0671 ± 0.028
8,ATGACGGA,-0.139 ± 0.0034
9,GAGGTGAC,0.429 ± 0.018
10,ACCTGTAC,-0.148 ± 0.024
11,AAGCTATA,-0.0728 ± 0.05
12,TGCTCACA,0.3801 ± 0.0011
13,CATGCGCG,0.221 ± 0.023
14,CGAAGTAC,-0.169 ± 0.067
15,CGGAGCCA,-0.164 ± 0.067
16,GCGTGAAC,0.456 ± 0.0075
17,CTACCGAG,-0.07 ± 0.013
18,CGGTTAAA,-0.129 ± 0.16
19,GTCACCTA,0.392 ± 0.017
20,ACTCAATC,-0.0092 ± 0.032
21,CGTTGACA,0.414 ± 0.0098
22,AACACTCG,0.193 ± 0.0083
23,GACCTCGA,-0.0589 ± 0.014
24,CCGCTACC,0.162 ± 0.04

row,Sequence,PBM E-score of 8-mer
1,AAAGTGCG,0.337 ± 0.006
2,CCAACTCC,-0.0214 ± 0.0039
3,CAGAAATG,-0.202 ± 0.012
4,AGGGTGAT,0.123 ± 0.024
5,ACTGATGG,-0.00902 ± 0.051
6,GGTGATAA,0.37553 ± 0.00031
7,AACACGTT,0.367 ± 0.044
8,GCCGTGAA,0.354 ± 0.018
9,CTAATGCA,0.038 ± 0.071
10,GCCACGAA,0.00399 ± 0.009
11,CAGATGAC,-0.0314 ± 0.026
12,CATATCGA,-0.154 ± 0.056
13,GATTGTCA,0.248 ± 0.0068
14,GGTGCCAC,0.368 ± 0.0043
15,AGTTGCGG,0.126 ± 0.029
16,CGAGTAGC,0.0635 ± 0.0055
17,GGCACCTA,0.382 ± 0.015
18,AGCAGGTG,0.377 ± 0.00094
19,AACACGTA,0.317 ± 0.018
20,ACGTGTCA,0.458 ± 0.0068
21,GGCTCACA,0.161 ± 0.053
22,GTGATAAC,0.395 ± 0.0074
23,GATCGGAC,-0.287 ± 0.013
24,GGTCGATA,0.0927 ± 0.012

row,Sequence,PBM E-score of 8-mer
1,CACGTGTC,0.391 ± 0.014
2,CGAGCACA,-0.0373 ± 0.063
3,AATAGCAA,0.151 ± 0.019
4,GTATGGCA,0.0595 ± 0.0057
5,CGGTGGCA,0.186 ± 0.053
6,GATGCGAA,0.202 ± 0.066
7,ATATGTCG,0.139 ± 0.047
8,AGGTGAAA,0.266 ± 0.045
9,ACGCGAAA,0.138 ± 0.018
10,ATGACACG,0.315 ± 0.035
11,CGTGTAAA,0.296 ± 0.027
12,CATCGCAA,-0.03 ± 0.019
13,TCCGCGAA,0.2876 ± 0.00083
14,AGAGCAAT,-0.132 ± 0.0051
15,CGCGCTAA,0.338 ± 0.0063
16,CCGGTGAG,0.089 ± 0.024
17,ACCGTCCG,-0.0723 ± 0.023
18,ATGGGAGC,-0.168 ± 0.01
19,AGCGTCAA,0.317 ± 0.0075
20,AGCCTCAC,0.178 ± 0.015
21,GTCATAAA,-0.00255 ± 0.054
22,GAGCTTCC,-0.129 ± 0.05
23,CGTGTTAA,0.409 ± 0.0099
